Experimental data reported in PubChem BioAssay AID1159580 (chemical genetic matrix, 2015).
About 2,000 (36%) of roughly 5,500 compounds were called active. Not shown: some 18% with an inconclusive outcome. Rule as the data show it: active = normalized growth mostly below about 0.91 (no sharp cut-off); inconclusive = no clear call, values can overlap the other calls; inactive = mostly above about 0.92. This is one part of the list.

Assay: chemical genetic growth profiling, strain panel (AID 1159580);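 also: tested at 20 µM; growth read once vehicle control cultures reached saturation at 30 °C; 1 = growth at the plate median or of vehicle wells; lower values mean less growth of the strain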
Details: growth OD
[1] = S. cerevisiae deletion strains, locus YAL013W, strain DEP1, active compounds read low
[2] = S. cerevisiae deletion strains, locus YDR150W, strain NUM1, active compounds read low
[3] = S. cerevisiae deletion strains, locus YJL095W, strain BCK1, active compounds read low
[4] = S. cerevisiae deletion strains, locus YMR307W, strain GAS1, active compounds read low
[5] = S. cerevisiae deletion strains, locus YPL241C, strain CIN2, active compounds read low
[6] = S. cerevisiae deletion strains, locus YAL040C, strain CLN3, active compounds read low
[7] = S. cerevisiae deletion strains, locus YDR363W, strain ESC2, active compounds read low
[8] = S. cerevisiae deletion strains, locus YER002W, strain NOP16, active compounds read low
[9] = S. cerevisiae deletion strains, locus YNL175C, strain NOP13, active compounds read low
[10] = S. cerevisiae deletion strains, locus YNL197C, strain WHI3, active compounds read low
[11] = S. cerevisiae deletion strains, locus YNL224C, strain SQS1, active compounds read low
[12] = S. cerevisiae deletion strains, locus YOR083W, strain WHI5 (second series), active compounds read low

Measured: normalized growth

CC1(C)C(=O)[C@@H]2O[C@@H]2[C@@]2(C)C1CC(=O)[C@]1(C)C2CC[C@@]2(C)[C@H](c3ccoc3)OC(=O)[C@H]3O[C@]321 (some centres undefined)
inactive: [1] 0.99 | S. cerevisiae deletion strains, locus YBR021W, strain FUR4, active compounds read low 1.04 | S. cerevisiae deletion strains, locus YBR229C, strain ROT2, active compounds read low 0.984 | S. cerevisiae deletion strains, locus YCL029C, strain bik1, active compounds read low 0.976 | S. cerevisiae deletion strains, locus YDL035C, strain GPR1, active compounds read low 0.992 | S. cerevisiae deletion strains, locus YDL074C, strain BRE1, active compounds read low 0.955 | S. cerevisiae deletion strains, locus YDL101C, strain DUN1, active compounds read low 0.978 | S. cerevisiae deletion strains, locus YDL134C, strain PPH21, active compounds read low 0.967 | S. cerevisiae deletion strains, locus YDL185W, strain tfp1, active compounds read low 0.951 | S. cerevisiae deletion strains, locus YDL192W, strain arf1, active compounds read low 0.979 | S. cerevisiae deletion strains, locus YDR101C, strain arx1, active compounds read low 0.985 | [2] 0.991 | S. cerevisiae deletion strains, locus YDR162C, strain NBP2, active compounds read low 0.943 | S. cerevisiae deletion strains, locus YDR318W, strain mcm21, active compounds read low 0.984 | S. cerevisiae deletion strains, locus YDR388W, active compounds read low 0.985 | S. cerevisiae deletion strains, locus YDR502C, strain sam2, active compounds read low 0.969 | S. cerevisiae deletion strains, locus YEL061C, strain CIN8, active compounds read low 0.994 | S. cerevisiae deletion strains, locus YER110C, active compounds read low 0.98 | S. cerevisiae deletion strains, locus YER155C, strain BEM2, active compounds read low 0.994 | S. cerevisiae deletion strains, locus YER167W, strain BCK2, active compounds read low 0.991 | S. cerevisiae deletion strains, locus YGL078C, strain dbp3, active compounds read low 0.966 | S. cerevisiae deletion strains, locus YGL086W, strain mad1, active compounds read low 0.995 | S. cerevisiae deletion strains, locus YGL248W, strain PDE1, active compounds read low 0.949 | S. cerevisiae deletion strains, locus YGR135W, strain pre9, active compounds read low 0.968 | S. cerevisiae deletion strains, locus YGR252W, strain gcn5, active compounds read low 0.962 | S. cerevisiae deletion strains, locus YHR079C, strain IRE1 (second series), active compounds read low 0.987 | S. cerevisiae deletion strains, locus YHR094C, strain hxt1, active compounds read low 0.981 | S. cerevisiae deletion strains, locus YHR129C, strain ARP1, active compounds read low 0.988 | S. cerevisiae deletion strains, locus YHR200W, strain rpn10, active compounds read low 0.988 | S. cerevisiae deletion strains, locus YIL066C, strain RNR3, active compounds read low 0.987 | S. cerevisiae deletion strains, locus YIL073C, strain SPO22, active compounds read low 0.96 | S. cerevisiae deletion strains, locus YIL125W, strain kgd1, active compounds read low 0.943 | S. cerevisiae deletion strains, locus YIR030C, strain dcg1, active compounds read low 0.975 | [3] 0.946 | S. cerevisiae deletion strains, locus YJL134W, strain LCB3, active compounds read low 0.988 | S. cerevisiae deletion strains, locus YJL168C, strain set2, active compounds read low 0.989 | S. cerevisiae deletion strains, locus YJL187C, strain SWE1 (second series), active compounds read low 0.977 | S. cerevisiae deletion strains, locus YJR043C, strain POL32, active compounds read low 0.991 | S. cerevisiae deletion strains, locus YKL009W, strain mrt4, active compounds read low 0.971 | S. cerevisiae deletion strains, locus YKL068W, active compounds read low 0.973 | S. cerevisiae deletion strains, locus YKL085W, strain MDH1 (second series), active compounds read low 0.981 | S. cerevisiae deletion strains, locus YKL085W, strain MDH1, active compounds read low 0.981 | S. cerevisiae deletion strains, locus YKR001C, strain vps1, active compounds read low 0.957 | S. cerevisiae deletion strains, locus YLR039C, strain RIC1, active compounds read low 0.951 | S. cerevisiae deletion strains, locus YLR058C, strain SHM2, active compounds read low 0.988 | S. cerevisiae deletion strains, locus YLR102C, strain apc9, active compounds read low 0.975 | S. cerevisiae deletion strains, locus YLR262C, strain YPT6, active compounds read low 0.912 | S. cerevisiae deletion strains, locus YLR268W, strain sec22, active compounds read low 0.997 | S. cerevisiae deletion strains, locus YLR330W, strain CHS5, active compounds read low 0.99 | S. cerevisiae deletion strains, locus YLR342W, strain FKS1 (second series), active compounds read low 1.03 | S. cerevisiae deletion strains, locus YLR371W, strain rom2, active compounds read low 0.962 | S. cerevisiae deletion strains, locus YLR418C, strain cdc73, active compounds read low 0.904 | S. cerevisiae deletion strains, locus YML016C, strain PPZ1, active compounds read low 0.984 | S. cerevisiae deletion strains, locus YML032C, strain rad52, active compounds read low 0.992 | S. cerevisiae deletion strains, locus YML124C, strain tub3, active compounds read low 0.97 | S. cerevisiae deletion strains, locus YMR078C, strain ctf18, active compounds read low 0.955 | S. cerevisiae deletion strains, locus YMR223W, strain ubp8, active compounds read low 0.973 | [4] 1.05 | S. cerevisiae deletion strains, locus YNL067W, strain RPL9B, active compounds read low 0.957 | S. cerevisiae deletion strains, locus YNL233W, strain BNI4, active compounds read low 0.964 | S. cerevisiae deletion strains, locus YNL250W, strain rad50, active compounds read low 0.96 | S. cerevisiae deletion strains, locus YNL271C, strain bni1, active compounds read low 0.973 | S. cerevisiae deletion strains, locus YNL298W, strain CLA4, active compounds read low 0.967 | S. cerevisiae deletion strains, locus YNL307C, strain MCK1, active compounds read low 0.982 | S. cerevisiae deletion strains, locus YNR052C, strain pop2, active compounds read low 0.977 | S. cerevisiae deletion strains, locus YOL006C, strain TOP1, active compounds read low 0.895 | S. cerevisiae deletion strains, locus YOL012C, strain htz1 0.769 | S. cerevisiae deletion strains, locus YOL147C, strain pex11, active compounds read low 0.988 | S. cerevisiae deletion strains, locus YOR061W, strain CKA2, active compounds read low 0.977 | S. cerevisiae deletion strains, locus YOR069W, strain VPS5, active compounds read low 0.985 | S. cerevisiae deletion strains, locus YOR136W, strain idh2, active compounds read low 0.995 | S. cerevisiae deletion strains, locus YOR144C, strain elg1, active compounds read low 0.983 | S. cerevisiae deletion strains, locus YOR184W, strain ser1, active compounds read low 0.982 | S. cerevisiae deletion strains, locus YOR316C, strain cot1, active compounds read low 0.973 | [5] 0.977 | S. cerevisiae deletion strains, locus YPR119W, strain clb2, active compounds read low 0.986 | S. cerevisiae deletion strains, locus YPR141C, strain kar3, active compounds read low 0.964 | S. cerevisiae deletion strains, locus YPR163C, strain tif3, active compounds read low 0.995 | S. cerevisiae deletion strains, locus YPR167C, strain met16, active compounds read low 0.985 | S. cerevisiae deletion strains, strain wtn01, active compounds read low 0.978 | S. cerevisiae strains, strain wild type, active compounds read low 1.01

Cc1nc(N=Nc2ccc(S(=O)(=O)O)cc2S(=O)(=O)O)c(COP(=O)(O)O)c(C=O)c1O
inactive: [6] 1 | S. cerevisiae deletion strains, locus YCL061C, strain MRC1 (second series), active compounds read low 1 | [2] 1.01 | [7] 1.01 | [8] 0.993 | S. cerevisiae deletion strains, locus YGR229C, strain SMI1, active compounds read low 1.02 | [4] 0.998 | S. cerevisiae deletion strains, locus YNL128W, strain TEP1, active compounds read low 1.02 | [9] 1 | [10] 1.01 | [11] 1.01 | [12] 1.01 | S. cerevisiae deletion strains, locus YPL055C, strain LGE1, active compounds read low 1 | [5] 0.997

CC(C)C1C2CCC(C2)C1N (centres undefined)
inactive: [1] 1.01 | [6] 0.976 | [2] 0.985 | [7] 1.02 | [8] 1 | S. cerevisiae deletion strains, locus YGR078C, strain PAC10, active compounds read low 1.02 | S. cerevisiae deletion strains, locus YNL153C, strain GIM3, active compounds read low 1.03 | [9] 1.02 | [10] 1 | [11] 1.03 | [12] 1.01

O1[As]2O[As]3O[As]1O[As](O2)O3
inactive: S. cerevisiae deletion strains, locus YHR030C, strain SLT2, active compounds read low 0.959 | S. cerevisiae deletion strains, locus YHR079C, strain IRE1, active compounds read low 0.974 | [3] 0.983 | S. cerevisiae deletion strains, locus YJR066W, strain TOR1, active compounds read low 0.961 | S. cerevisiae deletion strains, locus YLR113W, strain HOG1, active compounds read low 1.05 | S. cerevisiae deletion strains, locus YNL183C, strain NPR1, active compounds read low 0.927 | S. cerevisiae deletion strains, locus YOR231W, strain MKK1, active compounds read low 0.973 | S. cerevisiae deletion strains, locus YPL256C, strain CLN2, active compounds read low 0.98
